Where “and” joins values, the source holds several entries; their conditions need not be identical. Equal entries are not always repeated.
Assays:
[1] = molecular target: Calcium/calmodulin-dependent protein kinase type II subunit alpha (Homo sapiens) (UniProt Q9UQM7); conditions: at 1 µM;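 note: reported value is a mean percent inhibition of CAMK2A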
[2] = molecular target: Calcium/calmodulin-dependent protein kinase type II subunit delta (Homo sapiens) (UniProt Q13557); conditions: at 0.1 µM
[3] = molecular target: Calcium/calmodulin-dependent protein kinase type II subunit delta (Homo sapiens) (UniProt Q13557); conditions: at 1 µM
[4] = molecular target: T1, Calcium/calmodulin-dependent protein kinase type IV (Homo sapiens) (UniProt Q16566); conditions: at 0.1 µM
T1 sequence (whole entry): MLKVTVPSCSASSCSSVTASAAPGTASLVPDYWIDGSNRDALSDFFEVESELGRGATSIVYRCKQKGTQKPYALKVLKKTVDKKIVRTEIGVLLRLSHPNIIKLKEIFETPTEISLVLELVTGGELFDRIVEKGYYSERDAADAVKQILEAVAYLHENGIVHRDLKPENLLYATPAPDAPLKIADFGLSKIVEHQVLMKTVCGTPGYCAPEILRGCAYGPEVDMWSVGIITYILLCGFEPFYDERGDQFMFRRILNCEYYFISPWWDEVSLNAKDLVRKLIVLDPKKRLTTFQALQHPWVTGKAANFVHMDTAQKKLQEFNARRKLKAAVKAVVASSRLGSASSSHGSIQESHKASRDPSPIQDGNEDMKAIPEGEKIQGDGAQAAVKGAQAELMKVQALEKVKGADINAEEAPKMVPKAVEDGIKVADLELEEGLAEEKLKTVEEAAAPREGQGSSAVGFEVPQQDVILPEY

[5] = molecular target: T1, Calcium/calmodulin-dependent protein kinase type IV (Homo sapiens); conditions: at 1 µM
[6] = molecular target: T2, Serine/threonine-protein kinase Chk1 (Homo sapiens) (UniProt O14757); conditions: at 0.1 µM
T2 sequence (whole entry): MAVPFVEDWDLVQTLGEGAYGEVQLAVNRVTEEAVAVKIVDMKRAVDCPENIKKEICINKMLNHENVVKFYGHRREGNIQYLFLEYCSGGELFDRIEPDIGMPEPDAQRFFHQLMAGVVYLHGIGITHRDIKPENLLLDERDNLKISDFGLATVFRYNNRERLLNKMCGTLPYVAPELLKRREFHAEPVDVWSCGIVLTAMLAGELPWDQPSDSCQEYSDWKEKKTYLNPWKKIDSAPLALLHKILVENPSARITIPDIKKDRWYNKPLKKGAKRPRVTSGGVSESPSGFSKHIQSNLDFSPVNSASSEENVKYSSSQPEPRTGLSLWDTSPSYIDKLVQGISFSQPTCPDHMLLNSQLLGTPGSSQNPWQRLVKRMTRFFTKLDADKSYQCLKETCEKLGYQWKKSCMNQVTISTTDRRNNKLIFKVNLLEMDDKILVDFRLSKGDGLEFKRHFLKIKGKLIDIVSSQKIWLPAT

[7] = molecular target: T2, Serine/threonine-protein kinase Chk1 (Homo sapiens); conditions: at 1 µM
[8] = molecular target: Serine/threonine-protein kinase Chk2 (Homo sapiens) (UniProt O96017); conditions: at 0.1 µM
[9] = molecular target: Serine/threonine-protein kinase Chk2 (Homo sapiens) (UniProt O96017); conditions: at 1 µM
[10] = molecular target: Death-associated protein kinase 1 (Homo sapiens) (UniProt P53355); conditions: at 0.1 µM
[11] = molecular target: Death-associated protein kinase 1 (Homo sapiens) (UniProt P53355); conditions: at 1 µM
[12] = molecular target: T3, Serine/threonine-protein kinase DCLK2 (Homo sapiens) (UniProt Q8N568); conditions: at 0.1 µM
T3 sequence (whole entry): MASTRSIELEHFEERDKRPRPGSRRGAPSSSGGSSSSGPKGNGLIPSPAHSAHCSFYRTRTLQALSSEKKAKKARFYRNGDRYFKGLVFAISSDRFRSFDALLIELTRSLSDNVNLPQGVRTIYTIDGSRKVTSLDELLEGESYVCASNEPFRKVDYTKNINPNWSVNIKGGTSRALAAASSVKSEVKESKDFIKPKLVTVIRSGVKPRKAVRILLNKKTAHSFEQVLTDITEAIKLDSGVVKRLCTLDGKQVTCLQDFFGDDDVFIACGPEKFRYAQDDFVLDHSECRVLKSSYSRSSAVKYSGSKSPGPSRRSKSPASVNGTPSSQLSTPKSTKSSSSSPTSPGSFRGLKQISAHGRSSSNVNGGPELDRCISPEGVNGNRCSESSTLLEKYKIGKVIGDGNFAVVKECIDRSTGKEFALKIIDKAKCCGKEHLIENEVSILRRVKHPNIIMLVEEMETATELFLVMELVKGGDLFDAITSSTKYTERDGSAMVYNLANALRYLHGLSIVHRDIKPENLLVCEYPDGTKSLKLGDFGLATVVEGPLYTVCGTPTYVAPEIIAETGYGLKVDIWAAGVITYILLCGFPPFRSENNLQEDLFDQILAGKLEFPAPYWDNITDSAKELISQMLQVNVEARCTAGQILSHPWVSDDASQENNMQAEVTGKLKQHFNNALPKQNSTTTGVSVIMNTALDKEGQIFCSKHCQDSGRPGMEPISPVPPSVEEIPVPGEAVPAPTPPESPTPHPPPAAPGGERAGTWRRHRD

[13] = molecular target: T3, Serine/threonine-protein kinase DCLK2 (Homo sapiens); conditions: at 1 µM
[14] = molecular target: MAP kinase-activated protein kinase 2 (Homo sapiens) (UniProt P49137); conditions: at 0.1 µM
[15] = molecular target: MAP kinase-activated protein kinase 2 (Homo sapiens) (UniProt P49137); conditions: at 1 µM
[16] = molecular target: MAP kinase-activated protein kinase 3 (Homo sapiens) (UniProt Q16644); conditions: at 0.1 µM
[17] = molecular target: MAP kinase-activated protein kinase 3 (Homo sapiens) (UniProt Q16644); conditions: at 1 µM
[18] = molecular target: Serine/threonine-protein kinase MARK1 (Homo sapiens) (UniProt Q9P0L2); conditions: at 0.1 µM
[19] = molecular target: Serine/threonine-protein kinase MARK1 (Homo sapiens) (UniProt Q9P0L2); conditions: at 1 µM
[20] = molecular target: MAP/microtubule affinity-regulating kinase 3 (Homo sapiens) (UniProt P27448); conditions: at 0.1 µM;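 note: mean percent inhibition of MARK3 kinase activity, measured within the GSK PKIS screening panel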
Chain of MAP/microtubule affinity-regulating kinase 3 (Homo sapiens) (P27448 whole entry, looked up): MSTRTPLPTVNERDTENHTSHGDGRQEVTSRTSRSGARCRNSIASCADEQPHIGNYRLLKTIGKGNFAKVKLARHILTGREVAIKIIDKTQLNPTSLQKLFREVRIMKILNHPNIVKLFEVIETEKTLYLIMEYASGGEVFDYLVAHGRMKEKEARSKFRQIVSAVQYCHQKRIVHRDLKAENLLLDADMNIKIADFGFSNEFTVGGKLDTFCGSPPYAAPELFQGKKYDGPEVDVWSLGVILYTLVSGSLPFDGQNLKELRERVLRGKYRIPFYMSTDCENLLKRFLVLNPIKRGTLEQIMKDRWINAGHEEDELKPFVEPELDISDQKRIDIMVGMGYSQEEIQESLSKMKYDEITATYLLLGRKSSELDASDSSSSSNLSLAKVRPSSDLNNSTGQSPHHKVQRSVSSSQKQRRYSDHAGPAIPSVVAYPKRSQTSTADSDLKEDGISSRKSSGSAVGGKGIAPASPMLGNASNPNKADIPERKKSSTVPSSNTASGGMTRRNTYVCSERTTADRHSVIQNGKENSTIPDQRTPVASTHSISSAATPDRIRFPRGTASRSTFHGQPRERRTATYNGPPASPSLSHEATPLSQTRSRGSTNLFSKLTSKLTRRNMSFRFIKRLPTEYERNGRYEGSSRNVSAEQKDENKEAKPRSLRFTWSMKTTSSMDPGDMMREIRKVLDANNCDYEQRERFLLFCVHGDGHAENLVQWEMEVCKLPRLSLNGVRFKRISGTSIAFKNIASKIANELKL

Chain of Calcium/calmodulin-dependent protein kinase type II subunit delta (Homo sapiens) (Q13557 whole entry): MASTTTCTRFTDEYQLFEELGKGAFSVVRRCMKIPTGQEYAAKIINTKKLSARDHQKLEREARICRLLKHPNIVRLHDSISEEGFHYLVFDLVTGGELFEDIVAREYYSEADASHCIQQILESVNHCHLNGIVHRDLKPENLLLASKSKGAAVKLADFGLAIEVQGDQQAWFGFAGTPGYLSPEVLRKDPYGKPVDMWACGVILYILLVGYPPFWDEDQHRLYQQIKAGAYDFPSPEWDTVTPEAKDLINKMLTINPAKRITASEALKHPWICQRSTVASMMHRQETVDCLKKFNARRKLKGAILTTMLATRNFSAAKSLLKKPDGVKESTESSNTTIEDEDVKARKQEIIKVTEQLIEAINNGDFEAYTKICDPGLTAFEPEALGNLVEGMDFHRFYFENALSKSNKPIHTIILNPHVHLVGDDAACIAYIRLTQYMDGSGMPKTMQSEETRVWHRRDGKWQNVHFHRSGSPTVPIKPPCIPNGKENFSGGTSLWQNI
Chain of MAP kinase-activated protein kinase 2 (Homo sapiens) (P49137 whole entry, looked up): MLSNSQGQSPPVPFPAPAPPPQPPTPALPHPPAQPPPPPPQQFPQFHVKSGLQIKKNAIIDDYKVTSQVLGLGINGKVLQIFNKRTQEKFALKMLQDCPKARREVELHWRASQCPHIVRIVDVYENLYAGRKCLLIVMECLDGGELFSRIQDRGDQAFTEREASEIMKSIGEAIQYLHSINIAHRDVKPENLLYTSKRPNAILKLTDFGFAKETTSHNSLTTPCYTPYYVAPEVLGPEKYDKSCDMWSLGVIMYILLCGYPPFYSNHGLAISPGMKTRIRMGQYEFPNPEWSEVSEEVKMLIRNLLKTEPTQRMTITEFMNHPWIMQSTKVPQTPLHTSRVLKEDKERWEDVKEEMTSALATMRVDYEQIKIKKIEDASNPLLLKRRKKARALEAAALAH
Chain of Death-associated protein kinase 1 (Homo sapiens) (P53355 whole entry, looked up): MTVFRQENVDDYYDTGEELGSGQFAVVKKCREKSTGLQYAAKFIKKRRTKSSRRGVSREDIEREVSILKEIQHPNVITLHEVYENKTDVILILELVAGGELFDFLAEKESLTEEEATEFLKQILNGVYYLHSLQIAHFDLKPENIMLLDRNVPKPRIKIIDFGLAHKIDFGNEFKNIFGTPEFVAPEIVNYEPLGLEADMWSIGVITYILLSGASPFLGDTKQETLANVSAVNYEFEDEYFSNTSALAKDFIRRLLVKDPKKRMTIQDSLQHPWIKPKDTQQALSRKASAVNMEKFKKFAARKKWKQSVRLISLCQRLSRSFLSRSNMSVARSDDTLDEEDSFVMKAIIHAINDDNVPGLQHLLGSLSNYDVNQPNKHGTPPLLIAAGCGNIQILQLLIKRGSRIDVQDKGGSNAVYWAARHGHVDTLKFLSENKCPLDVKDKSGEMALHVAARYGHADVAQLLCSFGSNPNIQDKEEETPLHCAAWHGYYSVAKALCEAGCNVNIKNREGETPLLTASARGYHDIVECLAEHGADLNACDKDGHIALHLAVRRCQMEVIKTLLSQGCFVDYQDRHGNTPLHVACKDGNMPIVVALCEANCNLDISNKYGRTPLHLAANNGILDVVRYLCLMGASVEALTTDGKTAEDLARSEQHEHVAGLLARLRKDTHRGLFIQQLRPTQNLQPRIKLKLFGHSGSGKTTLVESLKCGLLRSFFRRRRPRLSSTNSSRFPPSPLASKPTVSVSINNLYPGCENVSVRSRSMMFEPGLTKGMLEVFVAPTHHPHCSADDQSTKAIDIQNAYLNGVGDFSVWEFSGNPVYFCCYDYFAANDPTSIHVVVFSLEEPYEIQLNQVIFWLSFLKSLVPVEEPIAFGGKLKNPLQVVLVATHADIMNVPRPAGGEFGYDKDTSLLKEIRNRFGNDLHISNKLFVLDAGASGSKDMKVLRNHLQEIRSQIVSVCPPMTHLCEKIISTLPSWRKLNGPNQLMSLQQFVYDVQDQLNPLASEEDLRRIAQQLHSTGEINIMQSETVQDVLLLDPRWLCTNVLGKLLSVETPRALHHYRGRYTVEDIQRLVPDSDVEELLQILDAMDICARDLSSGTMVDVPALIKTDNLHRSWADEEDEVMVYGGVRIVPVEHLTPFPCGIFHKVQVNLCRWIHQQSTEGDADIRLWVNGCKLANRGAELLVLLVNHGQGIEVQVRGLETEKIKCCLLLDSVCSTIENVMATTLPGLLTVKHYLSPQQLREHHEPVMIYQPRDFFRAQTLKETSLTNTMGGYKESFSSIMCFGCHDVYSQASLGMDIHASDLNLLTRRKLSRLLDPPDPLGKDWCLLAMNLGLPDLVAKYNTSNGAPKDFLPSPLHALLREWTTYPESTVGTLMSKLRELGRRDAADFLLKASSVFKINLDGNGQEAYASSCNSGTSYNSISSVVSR
Chain of Serine/threonine-protein kinase Chk2 (Homo sapiens) (O96017 whole entry): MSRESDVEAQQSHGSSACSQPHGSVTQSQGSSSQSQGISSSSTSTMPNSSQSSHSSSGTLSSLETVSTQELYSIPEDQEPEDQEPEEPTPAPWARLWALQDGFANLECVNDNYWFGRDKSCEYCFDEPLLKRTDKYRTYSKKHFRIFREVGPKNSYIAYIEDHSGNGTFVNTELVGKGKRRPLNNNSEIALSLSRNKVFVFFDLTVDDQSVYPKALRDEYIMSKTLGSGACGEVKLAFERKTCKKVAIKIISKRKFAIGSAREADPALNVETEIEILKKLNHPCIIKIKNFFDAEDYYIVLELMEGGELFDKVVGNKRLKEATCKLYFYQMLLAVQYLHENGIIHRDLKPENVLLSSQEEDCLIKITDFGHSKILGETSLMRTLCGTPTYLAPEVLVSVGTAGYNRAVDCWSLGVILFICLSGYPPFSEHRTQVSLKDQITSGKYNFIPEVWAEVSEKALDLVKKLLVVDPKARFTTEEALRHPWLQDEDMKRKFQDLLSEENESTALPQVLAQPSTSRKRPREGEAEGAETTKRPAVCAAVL
Chain of Calcium/calmodulin-dependent protein kinase type II subunit alpha (Homo sapiens) (Q9UQM7 whole entry): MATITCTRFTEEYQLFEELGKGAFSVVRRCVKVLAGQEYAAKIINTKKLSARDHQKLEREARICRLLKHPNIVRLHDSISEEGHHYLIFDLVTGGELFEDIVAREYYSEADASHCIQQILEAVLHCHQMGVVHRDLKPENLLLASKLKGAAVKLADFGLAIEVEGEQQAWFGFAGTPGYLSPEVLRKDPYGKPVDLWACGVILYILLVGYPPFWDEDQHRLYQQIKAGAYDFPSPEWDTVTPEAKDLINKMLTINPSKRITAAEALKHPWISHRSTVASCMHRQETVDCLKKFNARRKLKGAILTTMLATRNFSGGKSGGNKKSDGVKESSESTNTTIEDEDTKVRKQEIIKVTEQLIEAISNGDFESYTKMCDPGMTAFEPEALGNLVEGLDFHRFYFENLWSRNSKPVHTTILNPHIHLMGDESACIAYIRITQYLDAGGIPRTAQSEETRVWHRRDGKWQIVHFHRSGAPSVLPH
Chain of Serine/threonine-protein kinase MARK1 (Homo sapiens) (Q9P0L2 whole entry, looked up): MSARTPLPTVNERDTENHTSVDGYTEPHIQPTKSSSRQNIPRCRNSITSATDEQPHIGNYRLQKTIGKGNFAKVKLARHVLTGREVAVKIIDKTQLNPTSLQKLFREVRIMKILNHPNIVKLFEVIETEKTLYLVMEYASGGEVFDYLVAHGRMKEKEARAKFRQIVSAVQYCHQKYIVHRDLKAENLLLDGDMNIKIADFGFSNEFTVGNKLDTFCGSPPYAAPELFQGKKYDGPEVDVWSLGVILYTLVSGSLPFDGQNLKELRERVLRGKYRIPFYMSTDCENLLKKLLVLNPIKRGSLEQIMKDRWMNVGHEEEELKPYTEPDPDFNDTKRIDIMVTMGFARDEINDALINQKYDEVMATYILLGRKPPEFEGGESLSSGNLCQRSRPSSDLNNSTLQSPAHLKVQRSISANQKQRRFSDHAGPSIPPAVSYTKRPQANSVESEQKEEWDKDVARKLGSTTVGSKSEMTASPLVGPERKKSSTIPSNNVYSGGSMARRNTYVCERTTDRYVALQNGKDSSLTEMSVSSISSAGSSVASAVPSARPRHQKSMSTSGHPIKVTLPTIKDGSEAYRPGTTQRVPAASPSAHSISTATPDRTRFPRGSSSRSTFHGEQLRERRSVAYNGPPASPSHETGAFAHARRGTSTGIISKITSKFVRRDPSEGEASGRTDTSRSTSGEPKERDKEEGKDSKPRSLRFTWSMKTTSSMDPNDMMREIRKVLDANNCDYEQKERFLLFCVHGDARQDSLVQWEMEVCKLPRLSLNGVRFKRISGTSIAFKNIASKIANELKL

Row | SMILES | inhibition [1] | inhibition [2] | inhibition [3] | inhibition [4] | inhibition [5] | inhibition [6] | inhibition [7] | inhibition [8] | inhibition [9] | inhibition [10] | inhibition [11] | inhibition [12] | inhibition [13] | inhibition [14] | inhibition [15] | inhibition [16] | inhibition [17] | inhibition [18] | inhibition [19] | inhibition [20]
1 | Fc1ccc(Nc2nccc(-c3c(-c4ccc(C(F)(F)F)cc4)nn4ncccc34)n2)cc1F | 4.6% | 1.73% | 4.42% | -0.48% | 0.05% | 3% | 3.73% | 3.02% | 4.46% | 3.45% | 4.85% | 1.36% | 0.53% | 1.35% | 0.53% | 1.82% | 4.65% | 3.43% | 4.46% | 3.28%
2 | COc1ccc(-c2nn3ncccc3c2-c2ccnc(Nc3ccc(F)c(F)c3)n2)cc1 | 4.43% | 3.14% | 7.4% | -3.18% | -4.79% | 3.76% | 8.64% | 6.74% | 7.89% | 4.63% | 6.8% | 1.7% | 0.5% | 2.31% | 2.82% | 16.8% | 32.5% | 4.53% | 8.38% | 4.11%
3 | CS(=O)(=O)CCNCc1ccoc1-c1ccc2ncnc(Nc3ccc(OCc4ccccc4)cc3)c2c1 | 0.09% | 0.18% | -0.44% | -0.43% | -1.35% | 0.86% | -2.73% | 1.56% | 8.55% | -0.21% | -0.75% | -1.49% | -0.03% | -0.61% | -0.91% | 0.57% | 0.18% | -0.89% | 1.23% | -2.66%
4 | COc1cccc(Nc2nccc(-c3cnn4ncccc34)n2)c1 | 13.8% | 6.9% | 35.4% | -0.56% | -1.54% | -2.67% | 3.93% | 1.92% | 11.2% | -0.58% | 0.16% | -2.05% | 2.73% | 1.39% | -0.06% | 2.8% | 2.89% | 4.15% | 27.7% | 4.03%
5 | Nc1nonc1-c1nc2cnccc2n1C1CC1 | 5.07% and 5.46% | 3.94% and 2.63% | 7.79% and 4% | -0.5% and 1.35% | 0.32% and 1.21% | 3.32% and 0.59% | 14.4% and 10.5% | 2.75% and 1.53% | 6.34% and 2.63% | 2.98% and -0.26% | 4% and -1.82% | 1.88% and -0.85% | 3.6% and -3.51% | 1.36% and 1.4% | 1.45% and 0.82% | 5.15% and 2.54% | 6.05% and 1.43% | 6.69% and 4.73% | 23.2% and 20.6% | 7.63% and 5.91%
6 | CCS(=O)(=O)c1ccc(OC)c(Nc2ncc(-c3cccc(C(C)=O)c3)o2)c1 | 1.16% | 1.73% | 3.23% | -3% | -5.43% | -0.75% | -1.38% | 1.62% | 3.67% | 2.47% | 3.26% | -0.25% | -0.78% | 2.19% | 1.71% | 3% | 3.61% | 1.61% | 3.04% | 0.57%
7 | COc1cc2c(cc1Nc1nc(Nc3cccc(F)c3C(N)=O)c3cc[nH]c3n1)N(C(=O)CN1CCN(C(C)C)CC1)CC2 | 8.11% | 2.82% | 7.41% | 2.31% | 7.37% | -0.51% | 4.94% | 6.05% | 29.8% | 2.3% | 5.15% | 4.68% | 1.43% | 1.04% | 2.85% | 3.25% | 5.17% | 1.44% | 3.35% | 3.73%
8 | Cc1nnc(-c2cccc(-c3ccc(C(=O)NCC4CC4)cc3)c2)o1 | 3.99% | 3.26% | 6.04% | -2.72% | -2.97% | 4.9% | 5.14% | 3.86% | 4.86% | 5.32% | 6.03% | 1.25% | 4.29% | 2.92% | 2.7% | 5.72% | 6.73% | 4.06% | 6.5% | 4.12%
9 | N#Cc1ccc2c(-c3ccnc(NC4CC4)n3)c(-c3ccc(F)cc3)nn2c1 | -1.71% | 0.13% | -1.01% | 0.17% | -2.53% | -1.96% | -0.86% | -0.32% | 0.27% | 1.33% | 0.06% | -0.01% | 1.17% | 0.5% | -0.23% | 32.7% | 35.1% | 0.42% | 1.08% | 2.94%
10 | Cc1c2ccc(N(C)c3ccnc(Nc4cccc(S(N)(=O)=O)c4)n3)cc2nn1C | 4.44% | 4.36% | 5.37% | 0.12% | 0.2% | 3.06% | 4.57% | 3.17% | 7.22% | 2.95% | 3.66% | -2.02% | -1.83% | 2.01% | 1.4% | 3.68% | 4.05% | 4.13% | 7.61% | 5.31%
11 | CNC(=O)c1cncc(/C=C/c2ccccc2C)c1 | 3.24% | 2.3% | 3.14% | -1.31% | -2.38% | 5.89% | 5.73% | 2.11% | 3.83% | 6.54% | 7.67% | 0.83% | 0.28% | 1.99% | 2.51% | 3.43% | 3.22% | 2.55% | 7.06% | 3.94%
12 | FC(F)(F)CNc1nccc(-c2cnn3ncccc23)n1 | -1.03% | 2.87% | 1.95% | -0.09% | -1.75% | 0.28% | 2.9% | 1.64% | 0.78% | 3.66% | 2.17% | -0.54% | 3.19% | 1% | -0.08% | 3.47% | 3.54% | 1.58% | 4.46% | 0.46%
13 | O=C1Nc2ccccc2/C1=C1\CCc2cc(O)ccc21 | 8.04% | 6.22% | 13% | 0.46% | -0.69% | -1.18% | 9.92% | 1.37% | 21.3% | -1.94% | -2.93% | 2.55% | 0.84% | -0.94% | -0.15% | -1.04% | -1.15% | 8.64% | 33.8% | 7.19%

— ChEMBL document CHEMBL1961873, “Compounds: GSK PKIS; Assays: Nanosyn kinase panel” (2012)
